Compound activity deposited in PubChem BioAssay by National Center for Advancing Translational Sciences (NCATS).
Compounds with a hit are over-represented: about 6% of the library has one in this group of screens.
Pol III holo inh = blocks replication by bacterial DNA polymerase III holoenzyme; reconstituted DNA polymerase III holoenzyme replication, biochemical; Potency, µM (doses to about 57.1 µM), for inactives: at the top dose activity change, negative = inhibition; 71,000 compounds, 0.25% hits; AID 603
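Reconstituted *E. coli* holoenzyme (0.35 nM Pol III, 1 nM beta, 154 nM SSB, 2 nM primase) was preincubated with compound for 15 min at RT. Synthesis on 1.4 nM ssM13Gori ran 35 min, then was stopped with PicoGreen/EDTA and read as dsDNA fluorescence.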
ERK AVP inh = blocks ERK signaling stimulated by vasopressin; 72,000 compounds, 0.99% hits; Potency, µM (series often up to 57.5 µM), for inactives: at the highest dose activity, negative = inhibition, hits mostly inhibitors; HEK293-V1b, vasopressin-stimulated pERK AlphaScreen; also: nearly all actives have a fitted effect of over 55% in size
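HEK293 cells stably expressing V1b receptor, seeded overnight in 1% FBS, were treated with compounds for 30 min at 37C, then stimulated 5 min with 25 nM vasopressin; phospho-ERK read by AlphaScreen SureFire after lysis.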
Tau fil binding = binders of human tau filaments. recombinant tau filaments, thioflavin S fluorescence, 15 h; filaments grown with octadecylsulfate alongside compound. Potency, µM (highest dose often 57.1 µM), without a hit: at the top dose activity change, negative = inhibition. 71,000 compounds, 2% hits;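 also: actives lower thioflavin S fluorescence by blocking filaments or displacing dye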
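Thioflavine S fluorescence (ex 450, em 510 nm) reports filaments formed from 1 uM human tau plus 30 uM ODS over 15 h at 37 C (10 mM HEPES pH 7.4, 100 mM NaCl, 5 mM DTT); compounds displacing dye or blocking filaments lower signal.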
Luciferase inh = firefly luciferase inhibition | P08659 | purified firefly luciferase, luminescence, 8 min | Potency, µM (doses to about 57.1 µM), for inactives: at the top dose activity change, negative = inhibition, actives largely listed as inhibitors | 72,000 compounds, 2.2% hits; also: nearly all actives have a fitted effect of over 40% in size
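Inhibition of light generation by firefly luciferase from ATP and luciferin was profiled with concentration-response curves per sample, ATP held at 10 uM within the enzyme's linear range. Plates were read by luminescence after an 8-minute ambient incubation.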
PK Bst = modulators of Bacillus stearothermophilus pyruvate kinase. AID 361. 51,000 compounds, 1.2% hits. Potency, µM. purified pyruvate kinase, luminescence ATP production; ribose 5-phosphate activator present at AC10; in the data active = potency below about 11 µM; inconclusive = mostly about 12 µM to 25 µM;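 the screen sought inhibitors and activators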;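 also: scaled between full activation by ribose 5 phosphate and full inhibition by luteolin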
15-hLO inh = 15-hLO (ALOX15) enzyme inhibition. P16050. purified 15hLO-1, xylenol orange hydroperoxide absorbance. Potency, µM (doses to about 57.1 µM), for inactives: at the highest dose activity change, negative = inhibition, hits mostly inhibitors. 74,000 compounds, 1.4% hits. AID 887; also: nearly all actives have a fitted effect of over 55% in size
Target sequence (P16050 whole entry, looked up): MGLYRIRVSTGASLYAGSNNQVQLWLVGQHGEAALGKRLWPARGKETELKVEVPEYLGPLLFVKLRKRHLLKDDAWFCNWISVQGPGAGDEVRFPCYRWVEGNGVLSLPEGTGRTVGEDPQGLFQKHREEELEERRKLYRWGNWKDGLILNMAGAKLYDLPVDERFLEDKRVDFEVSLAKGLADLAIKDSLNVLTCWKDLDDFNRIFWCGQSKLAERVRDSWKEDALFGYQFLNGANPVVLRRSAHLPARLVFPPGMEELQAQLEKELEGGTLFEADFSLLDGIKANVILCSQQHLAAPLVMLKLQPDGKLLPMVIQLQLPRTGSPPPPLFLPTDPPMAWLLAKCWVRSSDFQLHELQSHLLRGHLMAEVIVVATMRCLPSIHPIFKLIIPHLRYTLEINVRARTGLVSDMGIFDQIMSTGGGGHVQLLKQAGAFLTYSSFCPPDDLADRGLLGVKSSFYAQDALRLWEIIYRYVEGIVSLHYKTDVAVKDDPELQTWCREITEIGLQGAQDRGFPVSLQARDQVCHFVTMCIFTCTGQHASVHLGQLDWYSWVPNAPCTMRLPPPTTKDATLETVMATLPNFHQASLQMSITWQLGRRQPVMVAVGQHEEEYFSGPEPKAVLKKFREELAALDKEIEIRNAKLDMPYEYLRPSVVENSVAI
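40 nM 15hLO-1 + cpd, 15 min RT; start w/ 50 uM AA (final), 6 min RT; stop/detect w/ 200 uM XO + 300 uM Fe(II) in 50 mM H2SO4, 30 min; A573/A405. Buffer 25 mM Hepes pH 7.5, 0.01% Triton X-100. No-enzyme wells as negative control.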
Starred values were filed as active, the others as inactive; i = inactive; u = inconclusive; x = not tested or not shown; [ ] = another dose, or the depositor's remark. Unless noted, calls follow the shape of the dose curve; as a rule, active = well fitted curve in the direction sought with a large enough effect; inconclusive = small, poorly fitted or top-dose-only effect, or another doubt; inactive = no such curve, though single readings can be large; an effect the other way counts as inactive or inconclusive. Unless noted, % is scaled to controls: 0 for no effect and ±100 for the full control effect; potency is read from the fitted curve at half-maximal effect.

SMILES | Pol III holo inh | ERK AVP inh | Tau fil binding | Luciferase inh | PK Bst | 15-hLO inh
N#Cc1cccc(-c2cc(NCc3cccs3)ncn2)c1 | -7% | 13µM* | -5% | -1%[2.29 µM] | x | u
O=C(c1cccc(F)c1)N1CCC[C@@]2(CCN(c3ccccn3)C2)C1 | 0% | -21% | -2% | 0%[11.4 µM] | x | 6%
COc1ccc(CCNc2oc(Cc3cccc4ccccc34)nc2C#N)cc1OC | 3% | u | 74% | 2% | 9.9* | -23%
NC(=O)C[C@@H](N)c1nn[nH]n1 | 15%[11.4 µM] | -6%[11.5 µM] | 4%[11.4 µM] | 0%[11.4 µM] | x | 4%[11.4 µM]
COc1ccc(-n2c(C)cc(C(=O)Cn3nnc4ccccc4c3=O)c2C)cc1 | -1% | 11% | -12% | -27% | >57 | -11%
COc1ccc2nc(NC(=O)C3CCCN(S(=O)(=O)c4cccc5nonc45)C3)sc2c1 (configuration not stated) | 5% | u | 10µM* | -5% | >57 | u
CC(=O)c1cccc(NC(=O)CN(c2ccc(C)cc2)S(=O)(=O)c2cccc3nonc23)c1 | 1% | 17% | 4µM* | -3% | >57 | -6%
O=C1Nc2ccccc2C1=Nc1cccc2ncccc12 | -11%[11.4 µM] | -13%[11.5 µM] | 3%[11.4 µM] | 0%[11.4 µM] | x | -2%[11.4 µM]
COc1cccc(C(=O)Cn2c(=N)n(C)c3ccccc32)c1 | -9% | -5% | -25% | 1.3µM* | 2.5* | 3%
COc1ccc2oc(C(=O)c3ccccc3)c(NC(=O)CN3CCN(C)CC3)c2c1 | -7% | -18% | 4µM* | -1% | i | -4%
CCOCCCn1c(C)nc2c(c1=O)c1nc3ccccc3nc1n2CCC1=CCCCC1 | -11% | -13% | 1.6µM* | 1% | >57 | 25µM*
CC(C)(C)OC(=O)[C@H]([C@@H]1N[C@@H](C(=O)O)C(C)(C)S1)N1C(=O)c2ccccc2C1=O | 5%[11.4 µM] | 8%[11.5 µM] | -4%[11.4 µM] | 3%[11.4 µM] | x | -2%[11.4 µM]
COc1ccc(NC2=NC3(CCCCC3)N=C(N)N2)cc1 | -11% | 3% | 15% | -1% | >57 | 25µM*
CC1CCCN(C/C(O)=C(\C#N)c2nc3ccccc3[nH]2)C1 (configuration not stated) | -1% | -4% | -1% | 1% | >57 | 18%
C=C(C)CSc1nc(N)c(C#N)c(-c2ccc(C)cc2)c1C#N | -2% | 65% | 208% | -18% | >57 | 32µM*
CS(=O)(=O)N1CCC[C@@]2(CCN(C(=O)Nc3cccc(C#N)c3)C2)C1 | -8% | 11% | -5% | 0%[11.4 µM] | x | 12%
COc1ccc(-c2cc(=O)c3c(O)cc(O)cc3o2)cc1 | -2%[25.6 µM] | u | 12%[25.6 µM] | 10µM* | x | 8%[25.6 µM]
Nc1ccc(O)cc1 | -18% | -2% | 16µM* | x | x | u
CS(=O)(=O)N1CCC(C(=O)NCCC2=CCCCC2)CC1 | 0% | -17% | -5% | 0% | >57 | 6%
Cc1onc(-c2ccccc2)c1C(=O)Nc1nnc(COc2ccc(Cl)cc2)s1 | 0% | -23% | 3% | -3% | >57 | 7.9µM*
COc1ccc2c(=O)c3c(=O)n(Cc4ccco4)c(-c4ccccc4)nc3oc2c1 | -11% | -26% | 2.5µM* | 2% | >57 | -2%
O=C(COc1ccccc1)Nn1cnc2ccccc21 | 0% | 16% | -3% | 2% | >57 | 13µM*
Cc1ccc(-c2cc3nc4c(c(=O)n3[nH]2)CCCC4)cc1 | 0% | -4% | 80% | 4µM* | x | -12%
COc1ccc2c(c1)OC/C(=C/c1ccc(O)c(O)c1)C2=O | x | -1% | x | x | x | -2%
CN1CCN(Cc2c(O)ccc3occ(C(=O)c4ccccc4)c23)CC1 | -3% | 14% | -18% | 1% | x | -3%
SMILES | Pol III holo inh | ERK AVP inh | Tau fil binding | Luciferase inh | PK Bst | 15-hLO inh
CCCn1c(C)cc(C(=O)COC(=O)c2ccc(Cl)c(S(=O)(=O)N3CCCC3)c2)c1C | 2% | -8% | 43% | 13µM* | u | 0%
CO[C@@H]1COC(=O)C/C=C\[C@@H](C)COC(=O)[C@H](Cc2ccccc2)NC(=O)C/C=C\[C@H]1C | x | 5%[11.5 µM] | x | 1%[11.4 µM] | x | 6%[11.4 µM]
Cc1cc(C(=O)OCC(=O)Nc2cc(C)on2)c2ccccc2n1 | -4% | 15% | 1% | -1% | >57 | 4%
CCOC(=O)c1ccc(NC(=O)CCc2nc(-c3ccccc3Cl)no2)cc1 | -1% | u | 32% | 0% | >57 | -23%
CC(=O)N(C)c1nc(-c2ccc(Cl)cc2)cs1 | -3% | 4% | 2% | -8% | >57 | 4%
CC1Cc2ccccc2N1C(=O)c1cnsn1 (configuration not stated) | 4% | 37% | -7% | -2% | >57 | 4µM*
Fc1ccc(Nc2ncncc2-c2ccoc2)cc1 | -5% | -27% | 17% | 1%[2.29 µM] | x | -5%
CC1=CC(=O)CC(C)(C)[C@]1(O)/C=C\C(C)=C\C(=O)O | -3%[11.4 µM] | 7%[11.5 µM] | -12%[11.4 µM] | 0%[11.4 µM] | x | 0%[11.4 µM]
CO[C@H]1COC(=O)[C@H](C)NC(=O)[C@@H](C)COC(=O)[C@H]2CCCN2C(=O)C/C=C\[C@H]1C | x | 8%[11.5 µM] | x | 0%[11.4 µM] | x | 21%[11.4 µM]
O=C(O)c1cc(S(=O)(=O)Nc2ccc(O)cc2)ccc1Cl | x | x | x | x | x | 1%
Cc1csc(-c2coc3cc(O)cc(C)c3c2=O)n1 | -7% | -28% | 10% | u | x | 16µM*
CC1(C)OCC(CSC2=C(SCC3COC(C)(C)O3)C(=O)c3ncccc3C2=O)O1 (configuration not stated) | -8% | 16µM* | 16µM* | x | x | u
C[C@@H]1CC[C@H]2C(=O)NC[C@@H](O)CN2[C@@H]1c1ccc(Br)cc1 | x | -8%[11.5 µM] | x | 1%[11.4 µM] | x | 3%[11.4 µM]
O=C(NC1CCCC1)c1ccc2nc(-c3ccco3)c(-c3ccco3)nc2c1 | -22% | u | -19% | u | x | 10µM*
Cc1ccc(C(=O)C2CCN(CC(=O)Nc3ccc(N(C)C)cc3)CC2)cc1 | -3% | 16µM* | 20µM* | -2% | >57 | -17%
COC(=O)c1ccc(NC(=O)C2CCCN2S(=O)(=O)c2ccc(OC)cc2)cc1 (configuration not stated) | 6% | -28% | 12% | -1% | >57 | 1%
CCc1cccc(NC(=O)CCc2nc(-c3cccs3)no2)c1 | 0% | 25µM* | -8% | -3% | x | -12%
COc1c2c(nc3ccccc13)O[C@@H]([C@@](C)(O)CO)C2 | -4% | -17% | -5% | 1% | x | -3%
COc1cccc2sc(Nc3nnc(-c4cccs4)o3)nc12 | 6% | 8% | 52% | 16µM* | >57 | 28%
COc1ccc2c(=O)c3c(=O)n(Cc4ccco4)c(-c4cc(OC)c(OC)c(OC)c4)nc3oc2c1 | -7% | -9% | -12% | 1% | >57 | -4%
O=C1CC(O)(C(F)F)Oc2ccc3ccccc3c21 (configuration not stated) | 3% | -11% | -12% | -3% | >11 | u
CCOC(=O)c1sc(Nc2nc3c(OC)cccc3s2)nc1C | -3% | -2% | 38% | 16µM* | x | 1%
c1ccc(-c2ccccn2)nc1 | -8% | 9% | -5% | 4% | x | 9%
Cc1ccc2c(CC(=O)OCc3csc(C)n3)coc2c1 | -7% | -6% | -2% | -1% | >57 | -12%
COc1cccc2[nH]c(-c3ccccn3)nc12 | -5%[11.4 µM] | -9%[11.5 µM] | 5%[11.4 µM] | 3.2µM* | x | 59%[11.4 µM]
CC(C)(C)c1cc(-c2ccco2)c(C#N)c(SCC#N)n1 | x | x | x | 2%[25.5 µM] | >26 | x
